Laboratory results as given in PubChem BioAssay AID1159580 (chemical genetic matrix, 2015).
The campaign covered roughly 5,500 compounds. About 2,000 (36%) were called active. Another 18% or so got no clear call; they are omitted. No stated cut-off is given here; in the data, active means normalized growth mostly below about 0.91 (no sharp cut-off); inconclusive means no clear call, values can overlap the other calls; inactive means mostly above about 0.92. The list shows a part of the results.

Assay: chemical genetic growth profiling, strain panel (AID 1159580);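 further: tested at 20 µM; growth read once vehicle control cultures reached saturation at 30 °C; 1 = growth at the plate median or of vehicle wells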
Details: growth OD

Measured: normalized growth

COc1ccc(C(C)=O)cc1CSC(=NS(=O)(=O)c1ccccc1)Nc1cccc(F)c1
inactive: S. cerevisiae deletion strains, locus YAL013W, strain DEP1, stronger effect = lower value 1.01 | S. cerevisiae deletion strains, locus YBR229C, strain ROT2, stronger effect = lower value 0.993 | S. cerevisiae deletion strains, locus YDL101C, strain DUN1, stronger effect = lower value 0.988 | S. cerevisiae deletion strains, locus YDL134C, strain PPH21, stronger effect = lower value 0.994 | S. cerevisiae deletion strains, locus YDR150W, strain NUM1, stronger effect = lower value 0.913 | S. cerevisiae deletion strains, locus YEL061C, strain CIN8, stronger effect = lower value 0.974 | S. cerevisiae deletion strains, locus YGR078C, strain PAC10, stronger effect = lower value 1.02 | S. cerevisiae deletion strains, locus YHR030C, strain SLT2, stronger effect = lower value 0.944 | S. cerevisiae deletion strains, locus YHR087W, strain rtc3, stronger effect = lower value 0.981 | S. cerevisiae deletion strains, locus YJR043C, strain POL32, stronger effect = lower value 1.01 | S. cerevisiae deletion strains, locus YJR075W, strain HOC1, stronger effect = lower value 0.981 | S. cerevisiae deletion strains, locus YKL190W, strain CNB1, stronger effect = lower value 0.984 | S. cerevisiae deletion strains, locus YLR039C, strain RIC1, stronger effect = lower value 0.876 | S. cerevisiae deletion strains, locus YLR058C, strain SHM2 (second series), stronger effect = lower value 1 | S. cerevisiae deletion strains, locus YLR085C, strain ARP6, stronger effect = lower value 0.921 | S. cerevisiae deletion strains, locus YLR262C, strain YPT6, stronger effect = lower value 0.915 | S. cerevisiae deletion strains, locus YML094W, strain GIM5, stronger effect = lower value 0.973 | S. cerevisiae deletion strains, locus YMR219W, strain ESC1, stronger effect = lower value 0.999 | S. cerevisiae deletion strains, locus YMR263W, strain SAP30, stronger effect = lower value 0.998 | S. cerevisiae deletion strains, locus YMR307W, strain GAS1, stronger effect = lower value 0.737 | S. cerevisiae deletion strains, locus YNL153C, strain GIM3, stronger effect = lower value 1.03 | S. cerevisiae deletion strains, locus YNL298W, strain CLA4 (second series), stronger effect = lower value 0.963 | S. cerevisiae deletion strains, locus YNL322C, strain KRE1, stronger effect = lower value 0.98 | S. cerevisiae deletion strains, locus YNR030W, strain Alg12, stronger effect = lower value 0.952 | S. cerevisiae deletion strains, locus YPL055C, strain LGE1, stronger effect = lower value 1.02 | S. cerevisiae deletion strains, locus YPL241C, strain CIN2, stronger effect = lower value 0.983 | S. cerevisiae deletion strains, locus YPR135W, strain CTF4, stronger effect = lower value 1.03 | S. cerevisiae strains, strain wild type, stronger effect = lower value 0.988
